The results in this text go back to PubChem BioAssay (EPA / NIEHS).

Activity calls are given as the source filed them. Rule for the calls: active = hit-call score of the fitted dose curve at least 0.9, where 1 is the maximum; inactive = score below 0.9.

For orientation: AC50 means the concentration giving half of the maximal activity seen.

Common to all, as to details: mRNA level, 48 h; actives raise or lower the signal
Read-out in test [1]: Cytochrome P450 4A22 (Homo sapiens) (UniProt Q5TCH4)
Put plainly: LTEA_HepaRG_CYP4A22: Life Technologies and Expression Analysis (LTEA) Assay for Cytochrome P450 4A22 (CYP4A22) using HepaRG (AID 2283495). The procedure, abridged:
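Concentration-response (8 points, max 100 uM, 0.5% DMSO) in human HepaRG liver cells after 48 h exposure. CYP4A22 mRNA by TaqMan qRT-PCR with housekeeping-gene normalization.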

Read-out in test [2]: Cytochrome P450 7A1 (Homo sapiens) (UniProt P22680)
Put plainly: LTEA_HepaRG_CYP7A1: Life Technologies and Expression Analysis (LTEA) Assay for Cytochrome P450 7A1 (CYP7A1) using HepaRG (AID 2283496). In outline: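 Using 0.5% DMSO as vehicle and baseline, chemicals were tested in duplicate over an 8-point range from 100 uM on HepaRG cells for 48 h; qRT-PCR signals were normalised to ACTB, GAPDH and POLR2A.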

Read-out in test [3]: Glutathione S-Transferase (GSTA2), GSTA2 (gene 2939)
The experiment in a line: LTEA_HepaRG_GSTA2: Life Technologies and Expression Analysis (LTEA) Assay for Glutathione S-Transferase (GSTA2) using HepaRG (AID 2283497). In outline: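 GSTA2 transcript levels came from Fluidigm TaqMan qRT-PCR normalized to three housekeeping genes, fitted in both directions against DMSO. HepaRG cultures received chemicals for 48 h in serum-free induction medium (0.5% DMSO), 8 half-log concentrations up to 100 uM, duplicate.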

Read-out in test [4]: Glutamate-cysteine ligase catalytic (GCLC), GCLC (gene 2729)
Put plainly: LTEA_HepaRG_GCLC: Life Technologies and Expression Analysis (LTEA) Assay for Glutamate-cysteine ligase catalytic (GCLC) using HepaRG (AID 2283498). In outline: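 Expression by TaqMan qRT-PCR, normalized to three housekeeping genes (ACTB, GAPDH, POLR2A), with up- or down-regulation fitted against DMSO. HepaRG cells dosed in duplicate for 48 h with 8 half-log concentrations up to 100 uM, vehicle 0.5% DMSO.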

Read-out in test [5]: Glutamate-cysteine ligase regulatory (GCLM), GCLM (gene 2730)
The experiment in a line: LTEA_HepaRG_GCLM: Life Technologies and Expression Analysis (LTEA) Assay for Glutamate-cysteine ligase regulatory (GCLM) using HepaRG (AID 2283500). The procedure, abridged: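 In this multiplexed HepaRG gene-expression assay, GCLM mRNA change after 48 h treatment (8 concentrations, max 100 uM) was scored against DMSO by bidirectional curve fitting.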

Read-out in test [6]: Glutathione S-transferase M3 (GSTM3), GSTM3 (gene 2947)
Put plainly: LTEA_HepaRG_GSTM3: Life Technologies and Expression Analysis (LTEA) Assay for Glutathione S-transferase M3 (GSTM3) using HepaRG (AID 2283501). The procedure, abridged:
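Expression of GSTM3 is determined by qRT-PCR in human liver HepaRG cells treated 48 h with an 8-point half-log range from 100 uM in 0.5% DMSO.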

Read-out in test [7]: Heat shock 70 kDa protein 1 (HSPA1A), gene 3303
The experiment in a line: LTEA_HepaRG_HSPA1A: Life Technologies and Expression Analysis (LTEA) Assay for Heat shock 70 kDa protein 1 (HSPA1A) using HepaRG (AID 2283502). The procedure, abridged:
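An oxidative-stress marker readout: HepaRG cells treated 48 h in duplicate with an eight-point series (highest 100 uM) had HSPA1A mRNA quantified by TaqMan qRT-PCR. Activity was fitted in both directions using 0.5% DMSO as baseline.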

Read-out in test [8]: Hypoxia-inducible factor 1-alpha (Homo sapiens) (UniProt Q16665)
Put plainly: LTEA_HepaRG_HIF1A: Life Technologies and Expression Analysis (LTEA) Assay for Hypoxia-inducible factor 1 (HIF1A) Trancription factor using HepaRG (AID 2283503).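 Note: HIF1A transcript by TaqMan qRT-PCR normalized to ACTB GAPDH and POLR2A.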 The procedure, abridged: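 Gain- or loss-of-signal HIF1A mRNA changes are fitted against a DMSO baseline. HepaRG cultures receive eight concentrations, highest 100 uM, for 48 h in serum-free induction medium with 0.5% DMSO.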

Read-out in test [9]: 3-Hydroxy-3-Methylglutaryl-CoA Synthase 2 (HMGCS2), HMGCS2 (gene 3158)
The experiment in a line: LTEA_HepaRG_HMGCS2: Life Technologies and Expression Analysis (LTEA) Assay for 3-Hydroxy-3-Methylglutaryl-CoA Synthase 2 (HMGCS2) using HepaRG (AID 2283504). The procedure, abridged: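 This steatosis marker was read as HMGCS2 mRNA change in HepaRG cells treated 48 h with up to 100 uM chemical. Normalisation used housekeeping genes; activity in either direction was fitted relative to 0.5% DMSO vehicle.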

Read-out in the next test: HGF (gene 3082)
The experiment in a line: LTEA_HepaRG_HGF: Life Technologies and Expression Analysis (LTEA) Assay for Hepatocyte Growth Facto (HGF) using HepaRG (AID 2283505). In outline: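 Using HepaRG monolayers kept in 0.5% DMSO, chemicals were tested in duplicate over eight half-log concentrations from 100 uM for 48 h. Endpoint: HGF mRNA change relative to DMSO, normalized to ACTB/GAPDH/POLR2A.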

Read-out in test [10]: Insulin Like Growth Factor 1 (IGF1), IGF1 (gene 3479)
Put plainly: LTEA_HepaRG_IGF1: Life Technologies and Expression Analysis (LTEA) Assay for Insulin Like Growth Factor 1 (IGF1) using HepaRG (AID 2283506). In outline: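 Endpoint: IGF1 mRNA change by qRT-PCR, housekeeping-normalized, fitted bidirectionally relative to 0.5% DMSO vehicle. Human HepaRG cells were treated 48 h in serum-free induction medium, eight half-log concentrations topping at 100 uM.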

Read-out in test [11]: Intercellular Adhesion Molecule 1 (ICAM1), ICAM1 (gene 3383)
Put plainly: LTEA_HepaRG_ICAM1: Life Technologies and Expression Analysis (LTEA) Assay for Intercellular Adhesion Molecule 1 (ICAM1) using HepaRG (AID 2283507). In outline:
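Using the human liver line HepaRG, compounds are tested in duplicate over 48 h at concentrations up to 100 uM. Expression is determined by TaqMan qRT-PCR, normalized to endogenous controls, and analysed relative to 0.5% DMSO vehicle.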

Read-out in test [12]: Insulin-like growth factor-binding protein 1 (IGFBP1), IGFBP1 (gene 3484)
Put plainly: LTEA_HepaRG_IGFBP1: Life Technologies and Expression Analysis (LTEA) Assay for Insulin-like growth factor-binding protein 1 (IGFBP1) using HepaRG (AID 2283508). In outline:
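HepaRG, 48 h, 8 conc. (max 100 uM, half-log), duplicates, 0.5% DMSO. Readout: TaqMan qRT-PCR, ACTB/GAPDH/POLR2A normalisation. Fit: bidirectional vs DMSO.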

Read-out in test [13]: Interleukin 6 (IL6), IL6 (gene 3569)
Put plainly: LTEA_HepaRG_IL6: Life Technologies and Expression Analysis (LTEA) Assay for Interleukin 6 (IL6) using HepaRG (AID 2283509). In outline: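 Transcript levels, normalized to three housekeeping genes, were quantified by qRT-PCR after 48 h chemical treatment of HepaRG cells. Eight-point half-log series from 100 uM in 0.5% DMSO, duplicates. Fitted both directions against DMSO baseline.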

Read-out in test [14]: Interleukin 6 Receptor (IL6R), IL6R (gene 3570)
Put plainly: LTEA_HepaRG_IL6R: Life Technologies and Expression Analysis (LTEA) Assay for Interleukin 6 Receptor (IL6R) using HepaRG (AID 2283510).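 For AC50: differentiated human HepaRG liver cells in serum-free induction medium.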 The procedure, abridged: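 In this HepaRG screen, test chemicals act on cells for 48 h at up to 100 uM (eight half-log points, duplicate wells). IL6R expression is quantified by qRT-PCR after normalization to ACTB, GAPDH and POLR2A, with DMSO as baseline.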

Read-out in test [15]: Potassium channel subfamily K member 1 (KCNK1), KCNK1 (gene 3775)
Put plainly: LTEA_HepaRG_KCNK1: Life Technologies and Expression Analysis (LTEA) Assay for Potassium channel subfamily K member 1 (KCNK1) using HepaRG (AID 2283511). The procedure, abridged: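 KCNK1 transcript measured by TaqMan qRT-PCR against three housekeeping genes, after HepaRG cells were treated 48 h with eight half-log concentrations (top 100 uM, 0.5% DMSO). Curves fitted bidirectionally relative to vehicle.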

Read-out in test [16]: Keratin 19 (KRT19), KRT19 (gene 3880)
The experiment in a line: LTEA_HepaRG_KRT19: Life Technologies and Expression Analysis (LTEA) Assay for Keratin 19 (KRT19) using HepaRG (AID 2283512). In outline: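 Readout is qRT-PCR of KRT19 mRNA, normalized to ACTB, GAPDH and POLR2A, from HepaRG cells treated 48 h with eight-point half-log dilutions topping at 100 uM. Activity in either direction is scored relative to 0.5% DMSO vehicle.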

Read-out in test [17]: JUN Transcription Factor, JUN (gene 3725)
Put plainly: LTEA_HepaRG_JUN: Life Technologies and Expression Analysis (LTEA) Assay for JUN Transcription Factor using HepaRG (AID 2283513). In outline:
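Gene-expression endpoint: JUN mRNA (qRT-PCR, normalized to three reference genes) in HepaRG cultures treated 48 h with chemicals, duplicate wells, 100 uM maximum with half-log dilutions; bidirectional fitting relative to 0.5% DMSO.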

Read-out in test [18]: Lipase C (LIPC), LIPC (gene 3990)
Put plainly: LTEA_HepaRG_LIPC: Life Technologies and Expression Analysis (LTEA) Assay for Lipase C (LIPC) using HepaRG (AID 2283514). The procedure, abridged:
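LIPC expression was quantified by qRT-PCR against three housekeeping genes (ACTB, GAPDH, POLR2A). Differentiated human HepaRG cells received eight half-log doses (top 100 uM, 0.5% DMSO) in duplicate for 48 h; fitting bidirectional relative to DMSO.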

Read-out in test [19]: growth arrest and DNA damage 45 (GADD45G), GADD45G (gene 10912)
The experiment in a line: LTEA_HepaRG_GADD45G: Life Technologies and Expression Analysis (LTEA) Assay for growth arrest and DNA damage 45 (GADD45G) using HepaRG (AID 2283499). In outline: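 Concentration-response in HepaRG: 48 h dosing, 0.5% DMSO, highest level 100 uM. GADD45G expression by qRT-PCR, normalised to endogenous controls; bidirectional fit to DMSO.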

Chain of Hypoxia-inducible factor 1-alpha (Homo sapiens) (Q16665 whole entry, looked up): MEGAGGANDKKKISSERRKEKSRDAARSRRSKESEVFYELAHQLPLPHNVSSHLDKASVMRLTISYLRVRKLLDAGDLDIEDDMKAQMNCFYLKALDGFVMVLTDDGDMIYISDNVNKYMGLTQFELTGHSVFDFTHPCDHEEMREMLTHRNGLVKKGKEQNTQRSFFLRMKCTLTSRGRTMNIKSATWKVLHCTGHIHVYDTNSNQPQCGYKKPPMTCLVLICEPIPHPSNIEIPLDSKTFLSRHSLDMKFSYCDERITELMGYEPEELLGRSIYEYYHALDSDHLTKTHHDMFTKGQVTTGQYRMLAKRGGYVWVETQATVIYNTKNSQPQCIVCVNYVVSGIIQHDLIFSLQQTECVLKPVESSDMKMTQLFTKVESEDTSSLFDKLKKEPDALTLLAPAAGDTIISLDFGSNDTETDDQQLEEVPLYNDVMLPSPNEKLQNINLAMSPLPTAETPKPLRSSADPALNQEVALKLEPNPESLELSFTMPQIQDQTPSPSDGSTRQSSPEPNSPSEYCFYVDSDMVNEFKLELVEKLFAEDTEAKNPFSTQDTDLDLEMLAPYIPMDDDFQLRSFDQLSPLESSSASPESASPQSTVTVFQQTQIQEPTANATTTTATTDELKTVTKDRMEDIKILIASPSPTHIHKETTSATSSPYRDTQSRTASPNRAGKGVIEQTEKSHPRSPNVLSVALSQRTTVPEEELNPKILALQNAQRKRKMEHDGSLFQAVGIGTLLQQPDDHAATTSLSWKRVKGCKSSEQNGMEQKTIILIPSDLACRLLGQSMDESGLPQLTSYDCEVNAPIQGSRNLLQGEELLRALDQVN

In the case of `CN(C[C@@H](CC[N+]12CCC(C3CCCCC3)(CC1)CC2)c1ccc(Cl)c(Cl)c1)C(=O)c1cc(C(F)(F)F)cc(C(F)(F)F)c1`, the AC50 in [1] was 22.4 µM (active); in [2], 23.4 µM (active); in test [3] it was 34.2 µM (active); in [4] it was 60.9 µM (active); in [5] it was 91.2 µM (active); in [6] it was 15.8 µM (active). For the same compound, the AC50 was 71.9 µM (active) in test [7]; 50 µM (active) in [8]; 67.4 µM (active) in [9]; 20 µM (active) with HGF (gene 3082); 24.1 µM (active) in test [10]; 12.2 µM (active) in test [11]. The concentration at half-maximal activity (AC50) in test [12] is 13.9 µM (active); in test [13], 75.6 µM (active); in test [14] it was 78 µM (active); in test [15], 15.8 µM (active); in [16], 26.4 µM (active); in test [17], 88.5 µM (active). Besides, the half-maximal activity concentration (AC50) in test [18] was 15.8 µM (active).
As for `Oc1ccccc1`, the result in [1], in test [2], in test [3], in test [4], in test [5] and in test [6] was inactive. Also, the compound was classed as inactive (in test [7]; in test [8]; in test [9]; with HGF (gene 3082); in test [10]; in test [11]). For the same compound, the compound was called inactive in test [12], in [14], in [15], in [16], in test [17] and in test [18].
With `CCCCOC(=O)CC(CC(=O)OCCCC)(OC(C)=O)C(=O)OCCCC`, the call in test [1], in test [2], in [3], in [4], in [19] and in test [5] was inactive. Further, the compound was called inactive in test [6], in test [7], in test [8], in test [9], in test [10] and in [11]. Further, the compound was classed as inactive in [12], in [13], in test [14], in test [15], in test [16] and in test [17]. The compound was called inactive in test [18].
